The text below walks through data of PubChem BioAssay (Tox21).

Inconclusive results are not listed. Values without a mark were called inactive. Active and inactive are the calls of the source. Unless noted, the call rests on the fitted dose curve; in most records, active means well fitted cell-killing curve with a large enough effect in the repeat runs; inconclusive means weak or mixed curves, or effect the other way; inactive means no such curve, though single readings can be large or run the other way.
On the % scale 0 is the no-effect control and ±100 the full control effect.

One assay can be described thus: qHTS assay to identify small molecule agonists of the vitamin D receptor (VDR) signaling pathway - cell viability counter screen (AID 743224). Further: nearly all actives have a fitted effect of over 50% in size. The note with it: VDR-bla HEK293T viability, CellTiter-Glo luminescence, 16 h; series mostly up to 62.6 µM. The method, boiled down: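 Plated VDR-bla cells (4 h, 37C) received compound, incubated 16 h, then LiveBLAzer substrate 2 h RT; CellTiter-Glo added afterwards, luminescence read at 30 min.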
For the compound `CC(=O)OC1CCCCC1C(C)(C)C` (configuration not stated), the result was inactive.
On the same count and under the same terms, the same measure for `COS(=O)(=O)O`: “inactive”.
On to `CC(C)NCC(O)c1ccc2ccccc2c1` (configuration not stated), for which the result was inactive.
Consider `CCC(C(=O)OCCN1CCOC(c2ccccc2)C1C)c1ccccc1` (configuration not stated), for which the call was inactive.
As to `COc1nc(N)nc2nc[nH]c12`, the compound was classed as inactive.
For `CC1(C)[C@H]2CC[C@](C)(C2)[C@H]1O`, the compound was called inactive.
With `CCCCOC(=O)[C@H](C)O`, the call was inactive.
In the case of `CCc1occc(=O)c1O`, the compound was classed as inactive.
On to `Nc1nnnn1-c1ccccc1`, for which the result was inactive.
Consider `Cc1ccc2c(c1)C(=O)c1ccccc1C2=O`, for which the compound was classed as inactive.
In the case of `C=CC/C=C/C`, the call was inactive.
With `C=CC(=O)CCCCC`, the compound was called inactive.
With `CN(C)C(C)(C)CO`, the compound was called inactive.
With `O=C(CN1CCNCC1)NC1CCCCC1`, the result was inactive.
Consider `CC(=O)OCC(=O)Nc1cc(C#N)cc(NC(=O)COC(C)=O)c1Cl`, for which the compound was called inactive.
In the case of `Cc1ccccc1C(N)=O`, the call was inactive.
Take `Fc1ccccc1`: the outcome was inactive.
Regarding `CCC(C)C(=O)OCCc1ccccc1` (configuration not stated), the call was inactive.
For the compound `CCCCCCCCCOC(=O)c1ccccc1C(=O)OCCCCCCCCC`, the call was inactive.
`CCn1cc(C(=O)O)c(=O)c2cnc(N3CCCC3)nc21`: the activity change, negative = cytotoxicity is 7.07% [at 13.2 µM].
Take `COc1ccc(CCO)cc1`: the call was inactive.
`CC(C)Cn1cnc2c1c(=O)n(C)c(=O)n2C`: the compound was called inactive.
On to `CCN(CC)CCN`, for which the compound was classed as inactive.
Take `OCC1(CO)COCOC1`: the compound was classed as inactive.
As for `CC(C)[C@H]1CC[C@H](C)C[C@@H]1O`, the compound was called inactive.

A further assay in a line: qHTS assay to identify small molecule antagonists of the vitamin D receptor (VDR) signaling pathway - cell viability counter screen (AID 743225). Further: nearly all actives have a fitted effect of over 50% in size. The note with it: VDR-bla HEK293T viability, CellTiter-Glo luminescence, 16 h; series mostly up to 61 µM. In outline:
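VDR-UAS-bla HEK 293T cells were plated and incubated 4 h at 37C, then dosed with compound plus 3 nM (final) 1-alpha,25-dihydroxyvitamin D3 for 16 h. After the 2 h beta-lactamase read, viability in the same wells was read as CellTiter-Glo luminescence after 30 min at room temperature.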
(In general: qHTS replaces the single test concentration by a dilution series.)
In the case of `CC(=O)OC1CCCCC1C(C)(C)C` (configuration not stated), the compound was called inactive.
For `O=C=NCC1CCCC(CN=C=O)C1` (configuration not stated), the outcome was inactive.
In the case of `COS(=O)(=O)O`, the outcome was inactive.
Take `CC(C)NCC(O)c1ccc2ccccc2c1` (configuration not stated): the result was inactive.
For the compound `CCCCOC(=O)[C@H](C)O`, the compound was called inactive.
With `CCc1occc(=O)c1O`, the call was inactive.
Same read-out and setting: the same measure for `Nc1nnnn1-c1ccccc1`: “inactive”; for `Cc1ccc2c(c1)C(=O)c1ccccc1C2=O`: “inactive”.
With `COc1cc(/C=C/C(N)=O)cc(OC)c1OC`, the result was inactive.
As for `CN(C)CCOC(=O)C(c1ccccc1)C1(O)CCCC1` (configuration not stated), the call was inactive.
For `Cn1c(=O)c2[nH]c(Br)nc2n(C)c1=O`, the call was inactive.
`C=CC/C=C/C`: the result was inactive.
Still for that read-out and setting: under `CN(C)C(C)(C)CO` stands “inactive”; under `O=C(CN1CCNCC1)NC1CCCCC1`, “inactive”.
Still for that read-out and setting: under `CCCCCCCCCCOC(C)=O` stands “inactive”; under `CC(=O)OCC(=O)Nc1cc(C#N)cc(NC(=O)COC(C)=O)c1Cl`, “inactive”.
The same measure, in the same setting: under `CC1(C)Cc2cccc(N)c2O1` stands “inactive”; under `Cc1ccccc1C(N)=O`, “inactive”; under `Fc1ccccc1`, “inactive”.
In the case of `CCC(C)C(=O)OCCc1ccccc1` (configuration not stated), the compound was classed as inactive.
Turning to `CSc1cnccn1`, the compound was called inactive.
Still for that read-out and setting: the same measure for `CCCCCCCCCOC(=O)c1ccccc1C(=O)OCCCCCCCCC`: “inactive”.
For the compound `CCn1cc(C(=O)O)c(=O)c2cnc(N3CCCC3)nc21`, the viability change, negative = cytotoxic was -2.96% [at 6.95 µM].
As for `CC12CCC(C1)C(C)(C)C2O` (configuration not stated), the outcome was inactive.
Same read-out and setting: the same measure for `CC(C)Cn1cnc2c1c(=O)n(C)c(=O)n2C`: “inactive”.
Take `CCN(CC)CCN`: the compound was called inactive.
In the case of `C=CCCCCCCCC`, the outcome was inactive.
As for `OCC1(CO)COCOC1`, the call was inactive.
The same measure, in the same setting: under `CC(C)[C@H]1CC[C@H](C)C[C@@H]1O` stands “inactive”; under `O=NN(CCCl)C(=O)NC1CCCCC1`, “inactive”.

The nature of another assay: qHTS assay to identify small molecule agonists of the NFkB signaling pathway (AID 1159509; active means well fitted curve in the direction sought with a large enough effect in the signal ratio in the repeat runs, not every such curve was filed as active; the % refers to the signal ratio). The note with it: NFkB-bla ME-180 cells, beta-lactamase FRET ratio, 5 h; series mostly up to 61 µM. In outline: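 ME-180 NFkB-bla, 2,000 cells/well, overnight plating; cpd pinned in DMSO, 5 h 37 C; B/G FRET substrate 1.5 h RT; ex 405, em 460/530 nm.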
With `CC(=O)OC1CCCCC1C(C)(C)C` (configuration not stated), the outcome was inactive.
Same read-out and setting: the same measure for `O=C=NCC1CCCC(CN=C=O)C1` (configuration not stated): “inactive”; for `COS(=O)(=O)O`: “inactive”; for `CC(C)NCC(O)c1ccc2ccccc2c1` (configuration not stated): “inactive”.
Regarding `CCC(C(=O)OCCN1CCOC(c2ccccc2)C1C)c1ccccc1` (configuration not stated), the outcome was inactive.
Still for that read-out and setting: the same measure for `COc1nc(N)nc2nc[nH]c12`: “inactive”; for `CC1(C)[C@H]2CC[C@](C)(C2)[C@H]1O`: “inactive”.
For the compound `O=C1CCCCO1`, the result was inactive.
Consider `CCCCOC(=O)[C@H](C)O`, for which the outcome was inactive.
Consider `CCc1occc(=O)c1O`, for which the result was inactive.
On the same count and under the same terms, under `Nc1nnnn1-c1ccccc1` stands “inactive”.
The same measure, in the same setting: the same measure for `Cc1ccc2c(c1)C(=O)c1ccccc1C2=O`: “inactive”; for `NCc1ccc(S(N)(=O)=O)cc1`: “inactive”.
Turning to `COc1cc(/C=C/C(N)=O)cc(OC)c1OC`, the result was inactive.
In the case of `CN(C)CCOC(=O)C(c1ccccc1)C1(O)CCCC1` (configuration not stated), the outcome was inactive.
Take `Cn1c(=O)c2[nH]c(Br)nc2n(C)c1=O`: the outcome was inactive.
In the case of `C=CC/C=C/C`, the result was inactive.
Same read-out and setting: the same measure for `C=CC(=O)CCCCC`: “inactive”.
For the compound `CN(C)C(C)(C)CO`, the result was inactive.
For the compound `O=C(CN1CCNCC1)NC1CCCCC1`, the outcome was inactive.
As for `CCCCCCCCCCOC(C)=O`, the outcome was inactive.
As to `CC(=O)OCC(=O)Nc1cc(C#N)cc(NC(=O)COC(C)=O)c1Cl`, the outcome was inactive.
Same read-out and setting: the same measure for `CC1(C)Cc2cccc(N)c2O1`: “inactive”; for `Cc1ccccc1C(N)=O`: “inactive”; for `Fc1ccccc1`: “inactive”.
Take `CCC(C)C(=O)OCCc1ccccc1` (configuration not stated): the result was inactive.
In the case of `CSc1cnccn1`, the result was inactive.
Still for that read-out and setting: the same measure for `CCCCCCCCCOC(=O)c1ccccc1C(=O)OCCCCCCCCC`: “inactive”.
For `CCn1cc(C(=O)O)c(=O)c2cnc(N3CCCC3)nc21`, the activation was 0.219% [at 6.95 µM].
With `CC12CCC(C1)C(C)(C)C2O` (configuration not stated), the outcome was inactive.
For the compound `COc1ccc(CCO)cc1`, the outcome was inactive.
With `CC(C)Cn1cnc2c1c(=O)n(C)c(=O)n2C`, the outcome was inactive.
On the same count and under the same terms, under `CCN(CC)CCN` stands “inactive”.
Regarding `C=CCCCCCCCC`, the outcome was inactive.
For `OCC1(CO)COCOC1`, the result was inactive.
Turning to `CC(C)[C@H]1CC[C@H](C)C[C@@H]1O`, the result was inactive.
For the compound `O=NN(CCCl)C(=O)NC1CCCCC1`, the result was inactive.
